Records with an inconclusive call do not appear. Active and inactive are the calls of the source. How the source made its calls, unless noted: active means hit-call score of the fitted dose curve at least 0.9, where 1 is the maximum; inactive means score below 0.9.
Tests used:
[1] = ATG_TCF_b_cat_CIS: Attagene CIS-FACTORIAL HepG2 Assay for human T-Cell-Factor with beta-catenin (TCF/b-cat) (AID 2282965); details: HepG2 TCF/beta-catenin cis-reporter transcription, actives raise or lower the signal
Summary of the method: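 Using capillary electrophoresis as the read-out, labelled reporter cDNA fragments from transiently transfected HepG2 were sized and quantified. Exposure lasted 24 hours; activity in either direction was referenced to DMSO.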

[2] = ATG_TAL_CIS: Attagene CIS-FACTORIAL HepG2 Assay for human TAL Basal Promoter (AID 2282966); details: HepG2 Attagene cis-factorial TAL promoter reporter; actives raise or lower the signal;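 further: background control endpoint measuring basal TAL promoter reporter mRNA not a specific factor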
Summary of the method: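 Fluorescence of labelled reporter cDNA fragments, resolved by capillary electrophoresis, gave the readout. Human HepG2 liver cells carried transiently transfected cis-element reporter units and were treated for 24 hours; activity was fitted bidirectionally against DMSO.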

[3] = ATG_TGFb_CIS: Attagene CIS-FACTORIAL HepG2 Assay for human Transforming Growth Factor (TGF) (AID 2282967); details: HepG2 Attagene CIS TGFb reporter, mRNA transcription; actives raise or lower the signal
Summary of the method: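 HepG2 cells transiently transfected with cis-promoter-driven multiple reporter units measure endogenous TF activity; reporter mRNA quantified at 24 h by RT-PCR, FAM labeling, HpaI digestion and capillary electrophoresis. Bidirectional fit vs DMSO.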

[4] = ATG_VDRE_CIS: Attagene CIS-FACTORIAL HepG2 Assay for human Vitamin D Receptor Element (VDRE) (AID 2282968); details: HepG2 VDRE cis-reporter transcription, actives raise or lower the signal
Summary of the method: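 HepG2 cells transiently transfected with cis-element reporter units, dosed 24 h; reporter mRNA measured by RT-PCR, 6-FAM labeling, HpaI digestion and capillary electrophoresis. Activity fitted bidirectionally against DMSO baseline.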

[5] = molecular target: Estrogen receptor (Homo sapiens) (UniProt P03372); assay: ATG_ERa_TRANS: Attagene TRANS-FACTORIAL HepG2 Assay for human Estrogen Receptor alpha (ERa) (AID 2282970; active means hit-call score of the fitted dose curve at least 0.9, where 1 is the maximum); details: HepG2 Attagene TRANS ERa GAL4 reporter, mRNA
Summary of the method: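 Human liver HepG2, transient transfection of multiple GAL4-UAS reporter units; TRANS format (exogenous NR-Gal4 chimera). 24 h dosing. Readout: reporter mRNA, RT-PCR, 6-FAM primer extension, HpaI digest, capillary electrophoresis. Positive direction vs DMSO.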

[6] = molecular target: Steroid hormone receptor ERR1 (Homo sapiens) (UniProt P11474); assay: ATG_ERRa_TRANS: Attagene TRANS-FACTORIAL HepG2 Assay for human Estrogen-Related Receptor alpha (ERRa) (AID 2282971; active means hit-call score of the fitted dose curve at least 0.9, where 1 is the maximum); details: HepG2 Attagene TRANS reporter, ERRa transactivation
Summary of the method: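 Reporter transcript induction was quantified by RT-PCR and capillary electrophoresis of FAM-labelled, HpaI-cut products after 24 h treatment of HepG2 cells carrying transiently transfected GAL4-UAS reporter units and an exogenous ERRa-Gal4 fusion; activity scored as increase over DMSO.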

[7] = molecular target: X-box-binding protein 1 (Homo sapiens) (UniProt P17861); assay: ATG_Xbp1_CIS: Attagene CIS-FACTORIAL HepG2 Assay for human X-box Binding Protein 1 (XBP1) (AID 2282972); details: HepG2 XBP1 cis-element reporter, Attagene multiplex; actives raise or lower the signal
Summary of the method: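 HepG2 cells transiently transfected with cis-regulated multiple reporter transcription units; endogenous transcription factor activity measured 24 hours after chemical dosing. Reporter mRNA quantified by RT-PCR, 6-FAM primer extension, HpaI digestion and capillary electrophoresis; bidirectional fitting versus DMSO.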

[8] = ATG_GAL4_TRANS: Attagene TRANS-FACTORIAL HepG2 Assay for GAL4 (Internal Marker) (AID 2282976; active means hit-call score of the fitted dose curve at least 0.9, where 1 is the maximum); details: HepG2 Attagene TRANS GAL4 internal marker reporter
Summary of the method: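 First, HepG2 cells were transfected with reporter units under GAL4-UAS control. Next, they were treated with chemical for 24 h. Finally, RNA was reverse-transcribed, PCR-amplified, FAM-labelled and resolved by capillary electrophoresis, with induction scored against DMSO.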

[9] = ATG_M_06_TRANS: Attagene TRANS-FACTORIAL HepG2 Assay for M06 Transcription Factor (Internal Marker) (AID 2282983; active means hit-call score of the fitted dose curve at least 0.9, where 1 is the maximum;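 further: reporter transcript level by RT-PCR then capillary electrophoresis fluorescence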); details: HepG2 Attagene TRANS M06 internal marker reporter
Summary of the method: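 Transfect HepG2 with MRTUs → dose compounds 24 h → isolate RNA, oligo(dT) RT → PCR with reporter primers → 6-FAM primer extension → HpaI digest → CE fragment analysis. Positive direction vs DMSO.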

[10] = molecular target: Transcriptional activator Myb (Homo sapiens) (UniProt P10242); assay: ATG_Myb_CIS: Attagene CIS-FACTORIAL HepG2 Assay for human Myeloblastosis (Myb) Proto-Oncogene Transcription Factor (AID 2282986); details: HepG2 Attagene CIS-FACTORIAL Myb reporter transcription; actives raise or lower the signal
Summary of the method: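 HepG2 cells were transiently transfected with cis-regulated multiple reporter transcription units reflecting endogenous Myb activity, then exposed to compound for 24 hours. Reporter mRNA was measured by RT-PCR with capillary electrophoresis; bidirectional fitting versus DMSO baseline.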

[11] = molecular target: Nuclear respiratory factor 1 (Homo sapiens) (UniProt Q16656); assay: ATG_NRF1_CIS: Attagene CIS-FACTORIAL HepG2 Assay for human Nuclear Respiratory Factor 1 (NRF1) Orphan Gene (AID 2282987); details: HepG2 NRF1 cis-element reporter, Attagene multiplex; actives raise or lower the signal
Summary of the method: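 HepG2 cells transiently transfected with multiple reporter transcription units under cis-regulatory promoter control, so endogenous transcription-factor activity is read. After 24 h compound exposure, reporter mRNA quantified by RT-PCR, fluorescent labelling, HpaI digestion and capillary electrophoresis; bidirectional fitting versus DMSO.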

[12] = ATG_NFI_CIS: Attagene CIS-FACTORIAL HepG2 Assay for human Nuclear Factor I (NFI) (AID 2282989); details: HepG2 cis-regulatory reporter, NFI response element transcription; actives raise or lower the signal
Summary of the method: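 Endogenous TF activity in HepG2 cells transiently transfected with cis-element-driven multiplexed reporter units, read 24 h after dosing. Reporter mRNA quantified by RT-PCR, 6-FAM labelling, HpaI digestion and capillary electrophoresis; bidirectional fit versus DMSO.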

[13] = molecular target: Glucocorticoid receptor (Homo sapiens) (UniProt P04150); assay: ATG_GR_TRANS: Attagene TRANS-FACTORIAL HepG2 Assay for human Glucocorticoid Receptor (GR) (AID 2282978; active means hit-call score of the fitted dose curve at least 0.9, where 1 is the maximum;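 further: activators score as hits since higher reporter transcript over DMSO is fitted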); details: HepG2 Attagene TRANS GR reporter, mRNA transcription
Summary of the method: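 HepG2 cells transiently transfected with multiplexed reporter units in which chimeric NR-GAL4 proteins drive GAL4-UAS reporters; 24 h compound exposure. Reporter mRNA measured by RT-PCR, 6-FAM labelling, HpaI digestion and capillary electrophoresis; gain-of-signal fitted versus DMSO.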

[14] = molecular target: Bile acid receptor (Homo sapiens) (UniProt Q96RI1); assay: ATG_FXR_TRANS: Attagene TRANS-FACTORIAL HepG2 Assay for Farnesoid X Receptor (FXR) (AID 2282979; active means hit-call score of the fitted dose curve at least 0.9, where 1 is the maximum;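 further: hits raise reporter mRNA above DMSO so AC50 marks FXR activation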); details: HepG2 Attagene TRANS FXR-GAL4 reporter transcription
Summary of the method: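 Transient transfection of HepG2 with multiplexed GAL4-UAS reporter units; exogenous FXR-GAL4 chimera. Dose 24 h → TriZol RNA → oligo(dT) RT → PCR, 6-FAM primer extension, HpaI cut → CE. Gain vs DMSO.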

[15] = molecular target: Oxysterols receptor LXR-beta (Homo sapiens) (UniProt P55055); assay: ATG_LXRb_TRANS: Attagene TRANS-FACTORIAL HepG2 Assay for human Liver X Receptor beta (LXRb) (AID 2282981; active means hit-call score of the fitted dose curve at least 0.9, where 1 is the maximum); details: HepG2 Attagene TRANS GAL4-LXRb reporter, mRNA
Summary of the method: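 HepG2 cells transiently transfected with multiple reporter transcription units carrying chimeric NR-Gal4 proteins acting on GAL4-UAS reporters; compound exposure 24 h. Reporter mRNA quantified by RT-PCR, 6-FAM labelling, HpaI digestion and capillary electrophoresis; gain of signal versus DMSO.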

[16] = ATG_M_32_TRANS: Attagene TRANS-FACTORIAL HepG2 Assay for M32 Transcription Factor (Internal Marker) (AID 2282984; active means hit-call score of the fitted dose curve at least 0.9, where 1 is the maximum;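 further: transcript level of a background control reporter unit measured by RT-PCR and capillary electrophoresis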); details: HepG2 Attagene TRANS M32 internal marker reporter
Summary of the method: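 HepG2 cells transiently transfected with multiple GAL4-UAS reporter transcription units, dosed for 24 hours; reporter mRNA quantified by RT-PCR, 6-FAM primer extension, HpaI digestion and capillary electrophoresis. Gain-of-signal fitted versus DMSO baseline; internal background-control marker.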

[17] = ATG_M_19_TRANS: Attagene TRANS-FACTORIAL HepG2 Assay for M19 Transcription Factor (Internal Marker) (AID 2282974; active means hit-call score of the fitted dose curve at least 0.9, where 1 is the maximum); details: HepG2 Attagene TRANS-FACTORIAL M19 internal marker reporter
Summary of the method: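 HepG2 cells transiently transfected with multiple GAL4-UAS reporter transcription units were exposed to chemicals for 24 h. Reporter mRNA was read by RT-PCR, 6-FAM primer extension, HpaI digestion and capillary electrophoresis; gain of signal fitted relative to DMSO.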

[18] = molecular target: Oxysterols receptor LXR-alpha (Homo sapiens) (UniProt Q13133); assay: ATG_LXRa_TRANS: Attagene TRANS-FACTORIAL HepG2 Assay for human Liver X Receptor alpha (LXRa) (AID 2282980; active means hit-call score of the fitted dose curve at least 0.9, where 1 is the maximum); details: HepG2 Attagene TRANS reporter, LXRa transactivation
Summary of the method: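 Transfect HepG2 with GAL4-UAS multiplex reporter constructs (TRANS format, chimeric receptor-GAL4); treat 24 h; extract RNA, reverse-transcribe, PCR-amplify, FAM-label, HpaI-digest; resolve fragments by capillary electrophoresis. Upward response vs DMSO.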

[19] = molecular target: Hepatocyte nuclear factor 4-alpha (Homo sapiens) (UniProt P41235); assay: ATG_HNF4a_TRANS: Attagene TRANS-FACTORIAL HepG2 Assay for human Hepatocyte Nuclear Factor 4 alpha (HNF4a) (AID 2282982; active means hit-call score of the fitted dose curve at least 0.9, where 1 is the maximum); details: HepG2 HNF4a transactivation reporter, mRNA readout
Summary of the method: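 HepG2 cells transiently transfected with multiplexed GAL4-UAS reporter units responsive to chimeric NR-GAL4 proteins; compound exposure 24 h. Reporter mRNA quantified by RT-PCR, 6-FAM labelling, HpaI digestion and capillary electrophoresis; gain of signal versus DMSO baseline.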

Measured: outcome

Estrogen receptor (Homo sapiens), sequence (P03372 whole entry, looked up, the tested form may be a part): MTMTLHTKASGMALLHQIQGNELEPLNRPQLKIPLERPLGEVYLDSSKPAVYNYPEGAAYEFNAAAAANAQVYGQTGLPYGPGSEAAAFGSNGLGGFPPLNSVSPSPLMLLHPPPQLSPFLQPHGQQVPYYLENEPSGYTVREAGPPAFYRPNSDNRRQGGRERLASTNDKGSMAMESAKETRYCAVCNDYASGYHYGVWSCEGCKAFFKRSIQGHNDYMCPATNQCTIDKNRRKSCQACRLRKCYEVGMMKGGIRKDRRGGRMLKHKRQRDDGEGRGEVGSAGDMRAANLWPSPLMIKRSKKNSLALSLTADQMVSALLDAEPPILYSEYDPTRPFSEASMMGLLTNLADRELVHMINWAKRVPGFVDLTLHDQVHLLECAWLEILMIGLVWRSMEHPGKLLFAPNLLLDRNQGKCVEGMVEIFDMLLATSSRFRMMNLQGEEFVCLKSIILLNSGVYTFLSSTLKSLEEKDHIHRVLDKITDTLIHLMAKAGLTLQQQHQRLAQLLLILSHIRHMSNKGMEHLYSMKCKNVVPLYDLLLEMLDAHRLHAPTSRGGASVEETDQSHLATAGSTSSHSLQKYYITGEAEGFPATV
Nuclear respiratory factor 1 (Homo sapiens), sequence (Q16656 whole entry, looked up): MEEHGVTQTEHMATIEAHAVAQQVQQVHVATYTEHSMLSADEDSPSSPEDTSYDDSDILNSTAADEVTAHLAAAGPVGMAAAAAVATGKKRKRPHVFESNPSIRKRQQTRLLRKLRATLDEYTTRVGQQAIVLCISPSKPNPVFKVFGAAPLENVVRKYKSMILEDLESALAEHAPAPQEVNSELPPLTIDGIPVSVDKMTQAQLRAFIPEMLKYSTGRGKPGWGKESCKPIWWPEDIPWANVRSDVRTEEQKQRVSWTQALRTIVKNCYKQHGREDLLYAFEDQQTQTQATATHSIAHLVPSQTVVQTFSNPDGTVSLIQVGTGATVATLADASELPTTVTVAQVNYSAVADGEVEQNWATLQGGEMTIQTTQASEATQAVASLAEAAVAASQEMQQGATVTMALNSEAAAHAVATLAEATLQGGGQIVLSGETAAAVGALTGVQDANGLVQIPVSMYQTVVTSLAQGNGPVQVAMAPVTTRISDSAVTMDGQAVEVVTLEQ
X-box-binding protein 1 (Homo sapiens), sequence (P17861 whole entry, looked up): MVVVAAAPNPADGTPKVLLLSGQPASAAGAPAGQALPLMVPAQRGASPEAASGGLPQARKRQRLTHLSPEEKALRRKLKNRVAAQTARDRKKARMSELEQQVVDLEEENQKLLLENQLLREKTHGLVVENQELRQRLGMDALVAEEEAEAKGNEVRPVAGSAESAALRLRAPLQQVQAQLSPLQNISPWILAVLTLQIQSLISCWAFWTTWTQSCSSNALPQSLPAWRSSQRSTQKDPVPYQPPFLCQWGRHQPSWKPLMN
Bile acid receptor (Homo sapiens), sequence (Q96RI1 whole entry, looked up, the tested form may be a part): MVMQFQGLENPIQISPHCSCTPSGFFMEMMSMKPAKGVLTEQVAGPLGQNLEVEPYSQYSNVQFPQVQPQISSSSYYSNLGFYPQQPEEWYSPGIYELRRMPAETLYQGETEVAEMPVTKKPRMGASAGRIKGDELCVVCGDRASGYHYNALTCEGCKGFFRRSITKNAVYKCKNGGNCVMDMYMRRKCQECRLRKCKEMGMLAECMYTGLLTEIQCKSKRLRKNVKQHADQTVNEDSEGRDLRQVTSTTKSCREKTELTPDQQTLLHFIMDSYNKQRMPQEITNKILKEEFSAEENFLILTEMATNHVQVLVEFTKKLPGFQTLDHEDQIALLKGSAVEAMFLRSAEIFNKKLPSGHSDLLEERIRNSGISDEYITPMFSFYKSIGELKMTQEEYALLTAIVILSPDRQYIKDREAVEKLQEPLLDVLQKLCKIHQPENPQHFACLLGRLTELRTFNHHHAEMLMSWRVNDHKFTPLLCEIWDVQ
Oxysterols receptor LXR-alpha (Homo sapiens), sequence (Q13133 whole entry, looked up, the tested form may be a part): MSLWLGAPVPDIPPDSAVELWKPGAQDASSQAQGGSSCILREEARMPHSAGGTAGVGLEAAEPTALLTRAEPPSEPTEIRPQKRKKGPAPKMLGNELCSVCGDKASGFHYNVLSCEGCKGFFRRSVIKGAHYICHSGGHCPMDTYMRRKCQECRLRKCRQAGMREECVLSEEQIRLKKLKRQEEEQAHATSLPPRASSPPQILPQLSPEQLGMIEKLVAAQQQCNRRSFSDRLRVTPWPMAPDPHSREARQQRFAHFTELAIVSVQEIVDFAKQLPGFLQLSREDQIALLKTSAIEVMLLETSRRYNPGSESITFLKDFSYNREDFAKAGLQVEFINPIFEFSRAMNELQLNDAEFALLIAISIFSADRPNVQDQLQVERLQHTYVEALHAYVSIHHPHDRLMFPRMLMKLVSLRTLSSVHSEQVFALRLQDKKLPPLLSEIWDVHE
Transcriptional activator Myb (Homo sapiens), sequence (P10242 whole entry, looked up): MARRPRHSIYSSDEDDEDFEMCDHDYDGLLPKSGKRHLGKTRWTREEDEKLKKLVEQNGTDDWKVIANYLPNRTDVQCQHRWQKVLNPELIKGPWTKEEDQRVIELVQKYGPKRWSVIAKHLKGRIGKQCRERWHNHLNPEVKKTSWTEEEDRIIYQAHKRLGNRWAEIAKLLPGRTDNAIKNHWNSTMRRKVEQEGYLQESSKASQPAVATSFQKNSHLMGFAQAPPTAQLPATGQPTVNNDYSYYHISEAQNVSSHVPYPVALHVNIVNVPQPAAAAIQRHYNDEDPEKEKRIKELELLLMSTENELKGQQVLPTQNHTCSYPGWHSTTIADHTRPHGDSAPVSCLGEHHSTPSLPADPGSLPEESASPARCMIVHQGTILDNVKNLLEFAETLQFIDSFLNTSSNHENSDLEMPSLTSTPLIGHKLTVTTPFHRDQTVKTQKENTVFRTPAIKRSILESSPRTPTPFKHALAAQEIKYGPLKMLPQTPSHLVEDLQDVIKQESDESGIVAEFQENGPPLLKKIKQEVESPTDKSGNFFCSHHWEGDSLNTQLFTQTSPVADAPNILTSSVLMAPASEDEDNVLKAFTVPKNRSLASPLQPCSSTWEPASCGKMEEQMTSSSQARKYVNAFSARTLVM
Oxysterols receptor LXR-beta (Homo sapiens), sequence (P55055 whole entry, looked up, the tested form may be a part): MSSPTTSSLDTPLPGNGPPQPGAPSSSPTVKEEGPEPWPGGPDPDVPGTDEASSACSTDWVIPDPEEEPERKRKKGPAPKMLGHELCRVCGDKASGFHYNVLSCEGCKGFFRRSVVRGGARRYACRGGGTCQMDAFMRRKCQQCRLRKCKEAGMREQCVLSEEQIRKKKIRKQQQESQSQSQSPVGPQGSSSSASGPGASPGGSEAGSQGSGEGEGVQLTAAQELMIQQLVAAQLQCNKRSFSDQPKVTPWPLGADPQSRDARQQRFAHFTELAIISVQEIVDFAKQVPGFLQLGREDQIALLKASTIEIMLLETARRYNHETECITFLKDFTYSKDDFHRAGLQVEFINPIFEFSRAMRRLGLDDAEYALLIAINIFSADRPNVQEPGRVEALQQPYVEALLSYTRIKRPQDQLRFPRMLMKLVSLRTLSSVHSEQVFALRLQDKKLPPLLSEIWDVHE
Steroid hormone receptor ERR1 (Homo sapiens), sequence (P11474 whole entry, looked up, the tested form may be a part): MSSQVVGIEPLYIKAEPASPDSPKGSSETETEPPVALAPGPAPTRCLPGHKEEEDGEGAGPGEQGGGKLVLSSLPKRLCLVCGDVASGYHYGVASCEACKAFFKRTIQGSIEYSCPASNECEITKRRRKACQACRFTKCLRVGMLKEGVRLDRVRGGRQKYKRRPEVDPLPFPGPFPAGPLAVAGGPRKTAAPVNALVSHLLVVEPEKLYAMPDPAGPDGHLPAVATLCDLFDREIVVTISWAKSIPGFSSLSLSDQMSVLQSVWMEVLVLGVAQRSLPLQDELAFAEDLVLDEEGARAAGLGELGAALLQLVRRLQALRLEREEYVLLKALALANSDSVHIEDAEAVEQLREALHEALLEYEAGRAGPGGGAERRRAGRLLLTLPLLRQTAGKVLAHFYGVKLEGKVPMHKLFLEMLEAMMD
Glucocorticoid receptor (Homo sapiens), sequence (P04150 whole entry, looked up, the tested form may be a part): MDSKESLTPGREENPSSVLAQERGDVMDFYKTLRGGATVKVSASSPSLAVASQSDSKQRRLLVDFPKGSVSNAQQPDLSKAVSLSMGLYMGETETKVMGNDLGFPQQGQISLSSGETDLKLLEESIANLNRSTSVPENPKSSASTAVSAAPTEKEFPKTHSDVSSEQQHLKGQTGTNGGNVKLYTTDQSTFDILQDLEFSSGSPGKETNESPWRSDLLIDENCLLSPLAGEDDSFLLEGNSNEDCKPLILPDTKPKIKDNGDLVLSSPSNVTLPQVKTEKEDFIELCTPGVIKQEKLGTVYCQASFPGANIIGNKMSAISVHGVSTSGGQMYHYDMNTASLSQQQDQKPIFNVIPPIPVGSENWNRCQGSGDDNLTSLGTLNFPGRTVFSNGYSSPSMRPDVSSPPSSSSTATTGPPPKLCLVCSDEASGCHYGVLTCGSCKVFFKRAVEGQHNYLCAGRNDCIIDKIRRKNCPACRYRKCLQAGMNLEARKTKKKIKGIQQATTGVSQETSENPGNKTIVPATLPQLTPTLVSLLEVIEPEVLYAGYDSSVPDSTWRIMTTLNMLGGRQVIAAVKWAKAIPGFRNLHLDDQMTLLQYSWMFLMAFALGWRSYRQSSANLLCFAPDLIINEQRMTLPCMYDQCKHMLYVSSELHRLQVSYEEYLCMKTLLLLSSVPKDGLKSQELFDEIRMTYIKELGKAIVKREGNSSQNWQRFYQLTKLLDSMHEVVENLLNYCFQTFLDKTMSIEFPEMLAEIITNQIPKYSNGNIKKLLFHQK

CN1CCN(c2ccccc2/C=C2\SCCN(c3ccc(Cl)c(Cl)c3)C2=O)CC1
inactive: [1] | [2] | [3] | [4] | [5] | [6] | [7] | [8] | [9] | [10] | [11] | [12]

c1ccc2c(c1)ccc1ccccc12
inactive: [1] | [2] | [3] | [4] | [5] | [6] | [7] | [13] | [14] | [15] | [9] | [16] | [10] | [11] | [12]

CC(O)C(=O)O (stereo not drawn)
inactive: [1] | [2] | [3] | [4] | [5] | [7] | [17] | [8] | [14] | [18] | [15] | [19] | [9] | [16] | [10] | [11] | [12]

COC(=O)CCCCC(=O)OC
inactive: [1] | [2] | [3] | [4] | [5] | [7] | [8] | [13] | [14] | [9] | [16] | [10] | [11] | [12]

Reference: PubChem BioAssay (EPA / NIEHS)
